The text below walks through data of ChEMBL document CHEMBL3988442, “University of Dundee, Small-Polar-MMV Screening Library” (2021).

Screen size: about 48,000 compounds; about 13,000 (27%) showed an effect of 50% or more. Some of the results follow.

The subject of the experiment is Wolbachia pipientis. Description: Anti-Wolbachia Cell-Based Screen. Format: functional. Details: scale not given: in the data most compounds retested in dose-response had high values. Particulars: 5 µM.
In the case of `COc1ccc(NC(C)C(=O)N2CCN(Cc3ccccc3)CC2)cn1` (centres undefined), the “Percent Effect” value is recorded as 10.35%. In the case of `Cc1ccc(NC(=O)N2CCN(Cc3noc(C4CC4)n3)CC2)cc1`, the “Percent Effect” value is listed as 4.61%. On to `c1ccc(N2CCC(NCc3cccc4cn[nH]c34)C2)cc1` (centres undefined), for which the “Percent Effect” value is recorded as 2.833%.

For the compound `COc1ccc(NC(=O)N2CCC(CSC)C2)cc1C` (centres undefined), the “Percent Effect” value worked out at -50.59%. With `CS(=O)(=O)CC1CCCN(C(=O)Cn2cccc(C(F)(F)F)c2=O)C1` (centres undefined) the figure was 2.203%; with `CCc1ccc(CCC(=O)NCc2nnc[nH]2)cc1`, 9.868%. Then `CC(C)c1cc(C(=O)N(C)C(C)c2nccs2)no1` (centres undefined), with -2.417%; and `O=C1Nc2ccccc2CN(CC2CC2)C12CCNC2` (centres undefined), with 99.74%. With `CN(C)CCN1CCN(Cc2cccc(C#N)c2)Cc2cccnc21.O=C(O)C(F)(F)F.O=C(O)C(F)(F)F.O=C(O)C(F)(F)F` the figure was 101.9%; with `O=C1CC(c2cccs2)c2snc(C(=O)O)c2N1` (centres undefined), 12.4%; with `CCOc1ccc(CN2C(=O)CC3(CCCC3)C2=O)nc1`, -27.44%. As to `CS(=O)(=O)N1CCN(C(=O)CCC2CCCO2)CC1` (centres undefined), the “Percent Effect” value worked out at 1.133%. Then `C[C@]1(O)CCN(Cc2cncs2)C[C@@H]1Oc1cccc(F)c1`, with 4.149%; and `CS(=O)(=O)N1CC(=O)N(CCCc2ccccc2)CC(O)C1` (centres undefined), with 96.22%; and `Cc1csc(C(=O)N2CCC3(CC(N(C)c4ccncn4)C3)C2)c1` (centres undefined), with 119.5%. Then `CCS(=O)(=O)CCCN1CCSCC1c1ccc(Cl)cc1` (centres undefined), with 4.065%. Then `CS(=O)(=O)N1CCO[C@@H]2CN(C(=O)c3ccnnc3)C[C@@H]2C1`, with 110.1%; and `COc1ccc(N2CCCN(CC(=O)N3CCNC(=O)C3)CC2)cc1`, with -7.971%; and `Cn1cnc(S(=O)(=O)NCC2(O)CCOc3ccccc32)c1` (centres undefined), with -16.89%. As to `c1ccc(CCc2noc(CN3CCC(N4CCSCC4)CC3)n2)cc1`, the “Percent Effect” value is -3.456%.

For the compound `Cc1ccc(N2CCC3(CCN(Cc4nccs4)CC3)CC2)nn1`, the “Percent Effect” value was 5.38%. Then `COCCOc1cccc(C(=O)N2CCCC(n3ccnc3)C2)c1` (centres undefined), with 85.64%. With `O=C(NC1CC1)N1CCOCC2(C1)CN(c1ccccc1)C(=O)CO2` (centres undefined) the figure was 106.4%; with `O=C(c1cc(-c2ccco2)nc2c(Cl)cccc12)N1C[C@H]2CNC[C@H]2C1`, 10.23%; with `Cc1cc(=O)n(CC(=O)NCC2CCCO2)c(-c2ccc(F)cc2)n1` (centres undefined), 12.17%.

For `CC(C)(C)n1ncc2c1CCCC2NCc1cccc2c1OCO2` (centres undefined), the “Percent Effect” value is 3.56%.

With `Cc1c(C(=O)NCC(F)(F)F)nnn1-c1ccccc1Cl`, the “Percent Effect” value is listed as -14.83%.

For `CCN(Cc1nc2c(cnn2C)c(=O)[nH]1)c1ccccc1C`, the “Percent Effect” value is listed as -6.85%. With `O=C(CN1CCN(c2ncccn2)[C@@H]2CS(=O)(=O)C[C@@H]21)N1CCCCC1`, the “Percent Effect” value is on record as -9.163%. Then `CCN(CC)C(CNCc1ccc(C)o1)c1ccco1` (centres undefined), with 6.767%; and `Cc1cnc(C)c(N2CCN(Cc3ccc(C)c(C)c3)CC2)n1`, with -24.43%. As for `Cl.NC(=O)CCc1cccc(C2CCNCC2)n1`, the “Percent Effect” value is 115.3%. `COc1ccc(-c2nc(CN3CCCC3Cn3cccn3)no2)cc1` (centres undefined): the “Percent Effect” value is on record as 1.848%. Then `CCOCC(=O)NCCc1nc(C)cc(C(F)(F)F)n1`, with 110.5%. Then `CS(=O)(=O)Nc1cccc(CNC(=O)c2cccs2)c1`, with 8.71%; and `O=C(NCc1nc[nH]n1)c1cc(COc2cccc(F)c2)[nH]n1`, with -19.41%; and `Cc1ccc(NC(=O)c2ccc(=O)n(CC(=O)NC3CCCC3)n2)cc1`, with 106.4%. As for `COc1ccc(C(=O)NCC(c2cccn2C)N2CCCC2)cc1OC` (centres undefined), the “Percent Effect” value amounted to 118.2%. With `CCOC(=O)c1c(NC(=O)CN2CCN(C(C)=O)CC2)sc(C)c1C` the figure was 112.4%; with `Cn1cnc2c1C(C(=O)N1CCOCC1)N(C(=O)c1ccccc1)CC2` (centres undefined), 1.78%; with `O=C(C1CCCO1)N1CCCn2c(nnc2Cn2cccn2)C1` (centres undefined), -13.04%. For `O=S(=O)(Nc1ccc(N2CCOCC2)cn1)c1cccc(F)c1`, the “Percent Effect” value is 2.193%. With `O=C1CO[C@@H]2CN(S(=O)(=O)c3ccccc3)C[C@H]2N1CC1CC1` the figure was -2.601%. Then `O=C1CN(c2ccc(CNC(=O)NCCO)cc2)CCN1`, with 104.3%; and `CCS(=O)(=O)N1CC(c2nc(-c3ccsc3)no2)C1`, with -8.132%. With `Cc1nnc2ccc(C(=O)N3CCSC(C)(C)C3)cn12` the figure was -5.569%.

For `COCc1nn(C)c2c1CCN(Cc1cnn(C)c1)C2.O=C(O)C(F)(F)F`, the “Percent Effect” value was -18.26%. With `CC(NC(=O)c1csnn1)c1ccc(OCC2CC2)c(F)c1` (centres undefined) the figure was 3.063%; with `O=C(Nc1ccc(Cl)cn1)C1CCCN(Cc2ccccn2)C1` (centres undefined), 22.45%.
